The source made the active and inactive calls. The calls were made as follows: active = hit-call score of the fitted dose curve at least 0.9, where 1 is the maximum; inactive = score below 0.9.

As usually defined, the AC50 is the concentration giving half of the maximal activity seen.

Read-out in experiment [1]: Thrombomodulin, THBD (gene 7056)
Nature of the experiment: BSK_3C_Thrombomodulin: BioMAP Diversity Plus: 3C Assay for Thrombomodulin Biomarker Activity (AID 2283029). The settings on record: primary human endothelial cells (HUVEC); actives raise or lower the signal. Summed up: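 HUVEC, 3C conditions; compound 24 h; thrombomodulin by ELISA; bidirectional curve fit vs DMSO baseline; parallel SRB total-protein staining for cytotoxicity.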

Read-out in experiment [2]: Urokinase-type plasminogen activator receptor (uPAR), PLAUR (gene 5329)
Nature of the experiment: BSK_4H_uPAR: BioMAP Diversity Plus: 4H Assay for Urokinase-type plasminogen activator receptor (uPAR) Biomarker Activity (AID 2283030). The conditions noted are these: primary human endothelial cells (HUVEC); actives raise or lower the signal. Put shortly: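 uPAR level read by ELISA on HUVEC cultures (BioMAP 4H) 24 h post-dosing, analyzed for gain or loss relative to DMSO. Parallel SRB staining assessed overt cytotoxicity.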

Read-out in experiment [3]: Vascular endothelial growth factor receptor 2 (Homo sapiens) (UniProt P35968)
The experiment is described as follows: BSK_4H_VEGFRII: BioMAP Diversity Plus: 4H Assay for Vascular endothelial growth factor receptor 2 (VEGFR2) Biomarker Activity (AID 2283031). The settings on record: primary human endothelial cells (HUVEC); actives raise or lower the signal. Put shortly:
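Measured by ELISA after 24 h of compound treatment: VEGFR2 on primary human umbilical vein endothelial cells, fitted in both directions relative to DMSO. Parallel cultures received SRB staining (560 nm) for overt cytotoxicity.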

Read-out in experiment [4]: Human Leukocyte Antigen - DR isotype (HLADR), HLA-DRA (gene 3122)
The experiment is described as follows: BSK_BE3C_HLADR: BioMAP Diversity Plus: BE3C Assay for Human Leukocyte Antigen - DR isotype (HLADR) Biomarker Activity (AID 2283032). The settings on record: primary human bronchial epithelial cells; actives raise or lower the signal. Put shortly: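 Primary human bronchial epithelial cells (BE3C); 24 h chemical exposure; HLA-DR by ELISA; bidirectional curve fit vs DMSO baseline.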

Read-out in experiment [5]: Vascular cell adhesion molecule 1 (VCAM1), VCAM1 (gene 7412)
Nature of the experiment: BSK_4H_VCAM1: BioMAP Diversity Plus: 4H Assay for Vascular cell adhesion molecule 1 (VCAM1) Biomarker Activity (AID 2283033).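 As to outcome: cell-surface VCAM-1 protein measured by ELISA.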 The conditions noted are these: primary human endothelial cells (HUVEC); actives raise or lower the signal. Summed up:
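HUVEC, 24 h post-dose; VCAM-1 by ELISA. Bidirectional curve fit vs DMSO baseline. Parallel SRB total-protein stain (0.1% SRB after 10% TCA fixation, 560 nm) for cytotoxicity.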

Read-out in experiment [6]: Interferon-gamma inducible Protein 10 (IP10), CXCL10 (gene 3627)
Nature of the experiment: BSK_BE3C_IP10: BioMAP Diversity Plus: BE3C Assay for Interferon-gamma inducible Protein 10 (IP10) Biomarker Activity (AID 2283034). The conditions noted are these: primary human bronchial epithelial cells; actives raise or lower the signal. Put shortly: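 ELISA readout of IP-10 in BE3C system: primary human bronchial epithelial cells, 24 h post-dosing; bidirectional curve fit vs DMSO baseline.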

Read-out in experiment [7]: Monokine induced gamma interferon (MIG), CXCL9 (gene 4283)
The experiment is described as follows: BSK_BE3C_MIG: BioMAP Diversity Plus: BE3C Assay for Monokine induced gamma interferon (MIG) Biomarker Activity (AID 2283035).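 Also: MIG protein measured by ELISA in BE3C cultures after 24 h of dosing.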 The conditions noted are these: primary human bronchial epithelial cells; actives raise or lower the signal. Summed up:
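hu bronchial epithelial 1° cells, 24 h cpd; MIG by ELISA; bidirectional fit, DMSO = baseline.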

Read-out in experiment [8]: Transforming growth factor beta 1 (TGFb1), TGFB1 (gene 7040)
The experiment is described as follows: BSK_BE3C_TGFb1: BioMAP Diversity Plus: BE3C Assay for Transforming growth factor beta 1 (TGFb1) Biomarker Activity (AID 2283036;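 also: TGF-b1 protein level measured by ELISA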). The conditions noted are these: primary human bronchial epithelial cells; actives raise or lower the signal. Put shortly:
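Read-out: ELISA for TGF-b1 in primary human bronchial epithelial cultures, 24 h post-dose. Bidirectional curve fitting vs DMSO control; gain or loss of signal both scored.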

Read-out in experiment [9]: Plasminogen activator inhibitor-1 (PAI1), SERPINE1 (gene 5054)
The experiment is described as follows: BSK_BE3C_PAI1: BioMAP Diversity Plus: BE3C Assay for Plasminogen activator inhibitor-1 (PAI1) Biomarker Activity (AID 2283037). The conditions noted are these: primary human bronchial epithelial cells; actives raise or lower the signal. Put shortly:
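ELISA read-out of PAI-1 from human bronchial epithelial primary cells, 24 h post-dosing; bidirectional curve fit vs DMSO baseline, gain or loss of signal scored.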

Read-out in experiment [10]: urokinase plasminogen activator (uPA), PLAU (gene 5328)
The experiment is described as follows: BSK_BE3C_uPA: BioMAP Diversity Plus: BE3C Assay for urokinase plasminogen activator (uPA) Biomarker Activity (AID 2283038).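 Also: uPA protein level quantified by ELISA in cell cultures; uPA read one day after compound addition.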 The conditions noted are these: primary human bronchial epithelial cells; actives raise or lower the signal. Summed up: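 ELISA for uPA on human primary bronchial epithelial cultures 24 h post-treatment, gain or loss against DMSO. Parallel SRB staining (0.1% after 10% TCA fixation, 560 nm) assessed overt cytotoxicity.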

Read-out in experiment [11]: Urokinase-type plasminogen activator receptor (uPAR), PLAUR (gene 5329)
The experiment is described as follows: BSK_BE3C_uPAR: BioMAP Diversity Plus: BE3C Assay for Urokinase-type plasminogen activator receptor (uPAR) Biomarker Activity (AID 2283039).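 Also: uPAR protein level measured by ELISA on the cells; cells exposed to compound for one day before measurement.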 The settings on record: primary human bronchial epithelial cells; actives raise or lower the signal. Summed up: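 ELISA readout of uPAR on human lung primary bronchial epithelial cells, 24 h post-dosing. Bidirectional curve fit relative to DMSO vehicle baseline; gain or loss of signal both scored.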

Read-out in experiment [12]: Interleukin-6 (IL6), IL6 (gene 3569)
Nature of the experiment: BSK_CASM3C_IL6: BioMAP Diversity Plus: CASM3C Assay for Interleukin-6 (IL6) Biomarker Activity for (AID 2283040). The conditions noted are these: primary human coronary artery smooth muscle cells; actives raise or lower the signal.

Read-out in experiment [13]: Tissue plasminogen activator (tPA), PLAT (gene 5327)
The experiment is described as follows: BSK_BE3C_tPA: BioMAP Diversity Plus: BE3C Assay for Tissue plasminogen activator (tPA) Biomarker Activity (AID 2283041).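 As to outcome: tPA level quantified by ELISA one day after compound addition.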 The conditions noted are these: primary human bronchial epithelial cells; actives raise or lower the signal. Put shortly: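 ELISA read-out of tPA on human primary bronchial epithelial cells, 24 h post-dosing; bidirectional fit vs DMSO negative control/baseline.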

Read-out in experiment [14]: Interleukin-8 (IL8), CXCL8 (gene 3576)
Nature of the experiment: BSK_CASM3C_IL8: BioMAP Diversity Plus: CASM3C Assay for Interleukin-8 (IL8) Biomarker Activity (AID 2283042).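 Also: IL-8 protein level quantified by ELISA.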 The settings on record: primary human coronary artery smooth muscle cells; actives raise or lower the signal.

Read-out in experiment [15]: Human Leukocyte Antigen - DR isotype (HLADR), HLA-DRA (gene 3122)
Nature of the experiment: BSK_CASM3C_HLADR: BioMAP Diversity Plus: CASM3C Assay for Human Leukocyte Antigen - DR isotype (HLADR) Biomarker Activity (AID 2283043).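 Also: cell-surface HLA-DR protein level quantified by ELISA.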 The settings on record: primary human coronary artery smooth muscle cells; actives raise or lower the signal.

Read-out in experiment [16]: Macrophage colony-stimulating factor (MCSF), CSF1 (gene 1435)
Nature of the experiment: BSK_CASM3C_MCSF: BioMAP Diversity Plus: CASM3C Assay for Macrophage colony-stimulating factor (MCSF) Biomarker Activity (AID 2283044).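 Also: M-CSF protein amount quantified by ELISA after 24 h exposure.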 The settings on record: primary human coronary artery smooth muscle cells; actives raise or lower the signal.

Read-out in experiment [17]: Low-density lipoprotein receptor (LDLR), LDLR (gene 3949)
Nature of the experiment: BSK_CASM3C_LDLR: BioMAP Diversity Plus: CASM3C Assay for Low-density lipoprotein receptor (LDLR) Biomarker Activity (AID 2283045).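 Also: LDLR protein level on the cell surface quantified by ELISA.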 The conditions noted are these: primary human coronary artery smooth muscle cells; actives raise or lower the signal.

Read-out in experiment [18]: Monocyte Chemoattractant Protein-1 (MCP1), CCL2 (gene 6347)
Nature of the experiment: BSK_CASM3C_MCP1: BioMAP Diversity Plus: CASM3C Assay for Monocyte Chemoattractant Protein-1 (MCP1) Biomarker Activity (AID 2283046).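 Also: MCP-1 level quantified by ELISA 24 h after dosing.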 The conditions noted are these: primary human coronary artery smooth muscle cells; actives raise or lower the signal.

A short description of experiment [19]: BSK_CASM3C_Proliferation: Cell Proliferation Assessment in the BioMAP Diversity Plus: CASM3C Assay (AID 2283047).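 Also: sulforhodamine B total protein stain as relative cell number at 560 nm; sub-confluent cells exposed 48 h before staining; fitted both ways against DMSO so gain or loss of cell number.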 The conditions noted are these: primary human coronary artery smooth muscle cells.
Read-out in experiment [20]: Monokine induced gamma interferon (MIG), CXCL9 (gene 4283)
Nature of the experiment: BSK_CASM3C_MIG: BioMAP Diversity Plus: CASM3C Assay for Monokine induced gamma interferon (MIG) Biomarker Activity (AID 2283048).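 Also: MIG protein level measured by ELISA.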 The conditions noted are these: primary human coronary artery smooth muscle cells; actives raise or lower the signal.

With `COP(=S)(OC)Oc1ccc(Sc2ccc(OP(=S)(OC)OC)cc2)cc1`, the result in experiment [1], in experiment [2], in experiment [3], in experiment [7], in experiment [8] and in [9] was inactive. Moreover, the outcome in experiment [10], in experiment [11], in experiment [12], in experiment [14], in experiment [15] and in [16] was inactive. For the same compound, the result in [17], in [18], in experiment [19] and in experiment [20] was inactive. Besides, the AC50 is 8.14 µM (active) in experiment [4], 30.2 µM (active) in experiment [5], 18.2 µM (active) in experiment [6] and 10 µM (active) in experiment [13].

Regarding `COc1cc(OC)nc(NC(=O)NS(=O)(=O)c2ncccc2C(=O)N(C)C)n1`, the outcome in experiment [1], in [2], in experiment [3], in experiment [4], in experiment [5] and in [7] was inactive. Further, the result in experiment [8], in experiment [9], in experiment [10], in experiment [11], in [12] and in experiment [13] was inactive. The outcome in experiment [14], in [15], in experiment [16], in [17], in experiment [18] and in experiment [19] was inactive. Moreover, the result in experiment [20] was inactive.

Turning to `COP(=S)(OC)Oc1ccc(S(=O)(=O)N(C)C)cc1`, the result in experiment [1], in [2], in experiment [3], in experiment [4], in [5] and in experiment [7] was inactive. Besides, the result in [8], in experiment [9], in [10], in experiment [11], in experiment [12] and in experiment [13] was inactive. Moreover, the outcome in experiment [14], in [15], in experiment [16], in experiment [17], in experiment [18] and in experiment [19] was inactive. The result in [20] was inactive.

With `OCc1ccco1`, the outcome in [1], in experiment [2], in [3], in experiment [4], in [5] and in experiment [7] was inactive. The outcome in experiment [8], in [9], in experiment [10], in experiment [11], in experiment [12] and in experiment [13] was inactive. Moreover, the outcome in experiment [14], in experiment [15], in experiment [16], in [17], in experiment [18] and in [19] was inactive. Also, in [20], the result was inactive.

As to `CC(C)CCCCCCOC(=O)c1ccccc1C(=O)OCCCCCCC(C)C`, the result in experiment [1], in experiment [2], in [3], in [4], in [5] and in [6] was inactive. Besides, the outcome in [7], in experiment [8], in experiment [9], in experiment [10], in experiment [11] and in experiment [12] was inactive. Moreover, the outcome in [13], in [14], in experiment [15], in [16], in [17] and in experiment [18] was inactive. In addition, the outcome in experiment [19] and in experiment [20] was inactive.

Turning to `CC(C)(C)c1cc(O)ccc1O`, the half-maximal activity concentration (AC50) in experiment [1] was 33.5 µM (active); in experiment [4], 18.3 µM (active); in experiment [5], 23.2 µM (active); in experiment [6], 26.9 µM (active); in experiment [9], 14 µM (active); in experiment [15], 20 µM (active). Moreover, the results for the concentration at half-maximal activity (AC50) in experiment [16] and in [19] were 20 µM (active) and 29.6 µM (active), respectively. Further, the outcome in [2], in [3], in [7], in [8], in experiment [10] and in [11] was inactive. The result in experiment [12], in experiment [13], in experiment [14], in experiment [17], in [18] and in experiment [20] was inactive.

Regarding `CC(=O)OC(c1ccccc1)C(Cl)(Cl)Cl` (stereo unspecified), the outcome in [1], in experiment [2], in experiment [3], in experiment [4], in experiment [5] and in [6] was inactive. In addition, the result in experiment [7], in [9], in [10], in experiment [11], in experiment [12] and in experiment [13] was inactive. For the same compound, the result in [14], in experiment [15], in experiment [16], in experiment [17], in experiment [18] and in experiment [19] was inactive. Moreover, the outcome in experiment [20] was inactive.

(Values after PubChem BioAssay (EPA / NIEHS).)
